Screens deposited in PubChem BioAssay by NMMLSC.
RGS7-Gao reg: regulators of human RGS7-Galphao interaction | P09471 | hit rate 0.35% among 220,000 | Multiplexed bead flow cytometry, RGS7-Galphao binding; actives lie on both sides | binding response (% of control), % at 10 µM; in the data active = binding response below about 49% or above about 150%; inconclusive = no clear call, values can overlap the other calls; inactive = in between;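 note: fluorescent Galphao held in activated GDP-AlF4 state binding bead-coupled RGS7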
Target sequence (P09471 whole entry, looked up): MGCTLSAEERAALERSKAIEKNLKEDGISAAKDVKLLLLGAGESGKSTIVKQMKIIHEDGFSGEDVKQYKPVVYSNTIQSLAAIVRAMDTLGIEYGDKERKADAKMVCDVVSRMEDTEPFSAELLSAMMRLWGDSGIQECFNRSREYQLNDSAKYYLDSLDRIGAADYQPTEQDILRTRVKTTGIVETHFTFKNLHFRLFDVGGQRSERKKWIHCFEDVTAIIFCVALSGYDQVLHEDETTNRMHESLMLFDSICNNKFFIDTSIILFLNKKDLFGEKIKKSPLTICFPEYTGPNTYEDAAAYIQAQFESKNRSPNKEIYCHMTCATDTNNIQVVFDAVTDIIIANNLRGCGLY
GSH fluor: compound fluoresces at 488/530 nm on GSH beads; GSH beads flow cytometry, compound fluorescence 488/530 nm; stronger effect = higher value; AID 1776; hit rate 0.25% among 190,000; fluorescence (KMESF) at 10 µM; in the data active = fluorescence above about 89;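 note: glutathione beads carrying GST-tagged Bcl family fusion proteins plus one bare bead set; values are compound well signal with DMSO vehicle wells as background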
Avidin bead fluor: avidin bead compound fluorescence profile | AID 1775 | hit rate 0.38% among 220,000 | Avidin beads, compound fluorescence 488/530 nm, flow cytometry; stronger effect = higher value | fluorescence (KMESF) at 10 µM; in the data active = fluorescence above about 47
RGS8-Gao reg: human RGS8-Galphao interaction regulation; P09471; multiplexed bead flow cytometry, RGS8-Galphao binding; actives lie on both sides; response (percent of control binding), % at 10 µM; hit rate 0.34% among 220,000; AID 1423; in the data active = response below about 60% or above about 140%; inactive = in between;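 note: Galphao activated as the GDP aluminium fluoride complex binding bead-coupled RGS8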
RGS16-Gao: regulators of human RGS16-Galphao interaction | O15492+P09471 | bead-based flow cytometry RGS16-Galphao binding, fluorescence; actives lie on both sides | binding response (% of control), % at 10 µM | hit rate 0.38% among 220,000 | AID 1441; call rule not given here;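 note: Galphao activated by GDP with aluminum fluoride before binding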
Target sequence (O15492 whole entry, looked up): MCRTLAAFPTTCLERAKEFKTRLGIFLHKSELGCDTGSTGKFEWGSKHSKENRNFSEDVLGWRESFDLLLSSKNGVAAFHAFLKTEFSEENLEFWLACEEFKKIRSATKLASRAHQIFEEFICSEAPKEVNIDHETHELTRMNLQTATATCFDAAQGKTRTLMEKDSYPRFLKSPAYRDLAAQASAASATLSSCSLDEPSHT
Target sequence (P09471 whole entry, looked up): as the sequence (P09471 whole entry, looked up) above
RGS4-Gao reg: modulates binding of RGS4 to human Galphao; P09471; Multiplexed bead flow cytometry; actives lie on both sides; binding response (% of control), % at 10 µM; hit rate 0.33% among 220,000; in the data active = binding response below about 49% or above about 150%; inactive = in between;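 note: fluorescent Galphao activated with aluminum fluoride binding bead-coupled RGS4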
An asterisk follows results filed as active; u = inconclusive; x = no result shown. Hits are enriched below; roughly 1.2% of the tested compounds scored in any of these assays.

SMILES | RGS7-Gao reg | GSH fluor | Avidin bead fluor | RGS8-Gao reg | RGS16-Gao | RGS4-Gao reg
O=C(NC(=S)NNC(=O)[C@H]1C[C@@H]1c1ccccc1)c1cccc(F)c1 | u | x | 7 | 100.6 | 99.7 | 98.0
CCOc1ccc(NC(=S)N2CCN(CCN3C(=O)c4cccc5cccc(c45)C3=O)CC2)cc1 | 123.4 | 13 | 51* | 106.1 | 112.6 | 106.2
COc1ccc(OC)c(C(=O)c2coc3ccc(O)cc23)c1 | 107.0 | 88* | 13 | 100.9 | 103.7 | 103.2
CNC(=S)N1N=C(c2ccc(Br)cc2)CC1c1ccc(Br)cc1 (stereo unspecified) | 103.8 | 23 | 48* | 97.2 | 92.7 | 97.5
COc1ccccc1N(CC(O)Cn1ccnc1C)S(=O)(=O)c1ccc(C)cc1 (stereo unspecified) | 100.2 | 14 | 11 | 104.1 | 107.6 | 101.3
O=C(OCC(=O)N1CCc2ccccc21)c1ccccc1 | 103.3 | 27 | 5 | 103.3 | 106.2 | 105.7
COc1ccc(-n2c3c(cc(C(=O)NNc4ccccc4C)c2=O)C(=O)CC(C)(C)C3)cc1 | 92.2 | 12 | 8 | 93.1 | 86.0 | 84.2
OCCN(Cc1ccccc1)Cc1ccc(C(F)(F)F)cc1 | 98.3 | 25 | 25 | 100.4 | 101.7 | 101.6
C=CCNS(=O)(=O)c1cccc2cc(C(=O)O)c(O)cc12 | 108.4 | 22 | 50* | 100.2 | 103.8 | 99.3
CN(C)c1ccc(/C=C2\SC(=S)N(Nc3ncc(C(F)(F)F)cc3Cl)C2=O)cc1 | 118.9 | 45 | 56* | 104.3 | 122.9 | 118.5
CC(C)(C)Nc1cccccc1=O | 121.6 | 38 | 66* | 100.6 | 102.8 | 105.0
O=C1N/C(=N\c2ccccn2)SC1Cc1ccccc1Cl (stereo unspecified) | u | x | 5 | 91.2 | 85.5 | 86.6
CC(C)N(CC#CCC(O)(c1ccccc1)c1ccccc1)C(C)C | 97.9 | 7 | 2 | 101.8 | 97.8 | 101.0
CCN(CC)S(=O)(=O)c1ccc(C(=O)NNC(=O)C2CCN(S(=O)(=O)c3ccc(Cl)cc3)CC2)cc1 | 101.7 | 18 | 6 | 102.4 | 103.9 | 101.3
CC(=O)Nc1cc2c(=O)n(Cc3ccccc3)c(C)nc2cc1N1CCOCC1 | 112.7 | 37 | 52* | 102.1 | 105.5 | 107.3
N/N=c1\sc2ccccc2n1-c1ccccc1 | 104.5 | 14 | 47* | 105.7 | 103.7 | 106.4
CC(=O)NS(=O)(=O)c1ccc(Nc2ccc([N+](=O)[O-])c3nonc23)cc1 | u | x | 10 | 93.3 | 89.5 | 93.3
COc1ccc(OCCC(=O)OCC(=O)NCc2ccco2)cc1 | 94.4 | 259* | 6 | 99.1 | 92.2 | 92.5
CCOC(=O)Nc1ccc2c(c1)OCO2 | 101.5 | 20 | 39 | 102.6 | 99.5 | 100.7
COCCCNC(=O)c1cc(C(=O)c2c(-c3c(Cl)cccc3Cl)noc2C)c[nH]1 | 97.7 | 31 | 11 | 100.1 | 99.1 | 99.7
CC(OC(=O)c1cc2sccc2n1C)C(=O)NCC1CCCO1 (stereo unspecified) | 101.4 | 13 | 12 | 100.6 | 102.1 | 97.1
COc1ccc(CNC(=O)c2cnn3c(C(F)F)cc(C)nc23)cc1 | 131.7 | 11 | 94* | 94.8 | 87.5 | 103.3
O=C(COC(=O)c1ccccc1Oc1ccccc1)NC1CCS(=O)(=O)C1 (stereo unspecified) | 109.6 | 13 | 48* | 101.2 | 101.2 | 102.5
CN1CCC(N(C)C(=O)c2sc3cc(F)ccc3c2Cl)CC1 | u | 14 | 136* | 95.0 | 103.8 | 130.7
COc1cc(C(=O)N2CCN(C(=O)CC(C)C)CC2)cc(OC)c1OC | 131.3 | 28 | 120* | 97.2 | 100.9 | 110.1
SMILES | RGS7-Gao reg | GSH fluor | Avidin bead fluor | RGS8-Gao reg | RGS16-Gao | RGS4-Gao reg
O=C1c2ccsc2SCCN1Cc1c(Cl)cccc1Cl | 98.9 | 9 | 10 | 102.0 | 106.5 | 104.1
CN1CCCC(OC(=O)c2cc(Cl)ccc2Cl)C1 (stereo unspecified) | 100.4 | 258* | 7 | 99.8 | 101.6 | 96.7
CCOc1ccc(S(=O)(=O)Nc2ccc(C(=O)N/N=C(\C)c3ccc(-n4ccnc4)cc3)cc2)cc1 | 143.0 | 27 | 50* | 111.8 | 162.2 | 144.9
Cc1noc(NC(=O)c2ccccc2C(F)(F)F)c1C#N | 100.0 | 19 | 10 | 103.0 | 101.0 | 103.7
O=C(COC(=O)Cn1cnc2ccccc21)NCCC1=CCCCC1 | 105.6 | 257* | 8 | 102.5 | 101.2 | 103.9
CC(C)(C)c1ccc(-c2noc(-c3ccno3)n2)cc1 | u | x | 4 | 98.6 | 98.2 | 97.9
O=C(O)CSc1ncnc2sc(-c3ccccc3)cc12 | 94.3 | 17 | 8 | 96.9 | 98.4 | 96.1
CC1=C(C(=O)OCC(C)C)C(c2cccc(F)c2)N2C(=O)C(C)SC2=N1 (stereo unspecified) | 100.8 | 12 | 10 | 104.8 | 104.8 | 102.0
CCN(C(=O)CSc1nnc(-c2c[nH]c3ccccc23)o1)C1CCS(=O)(=O)C1 (stereo unspecified) | 103.8 | 12 | 6 | 102.1 | 102.0 | 104.6
O=S(=O)(c1ccccc1)N1CCN=C1SCc1cccc(Cl)c1 | 101.4 | 9 | 3 | 105.9 | 111.9 | 106.6
COCCCNC(=O)CSC1=Nc2ccccc2C2=NC(c3ccccc3)C(=O)N12 (stereo unspecified) | 122.0 | 12 | 69* | 102.9 | 107.9 | 101.3
O=C(COC(=O)c1cccc(S(=O)(=O)N2CCc3ccccc3C2)c1)NCc1ccco1 | 89.0 | 256* | 5 | 93.0 | 56.6 | 82.7
CCC1(C)NC(=O)N(CC(=O)Nc2sc3c(c2C(N)=O)CCC3)C1=O (stereo unspecified) | 77.2 | 222* | 3 | 86.1 | 1.2 | 82.8
Cc1nc(SCC(=O)Nc2cc(C(N)=O)cc(C(N)=O)c2)c2c(C)c(C)sc2n1 | u | x | 3 | 68.1 | 58.0 | 59.4
CCCCOc1ccc(-c2nc(SCC(N)=O)n[nH]2)cc1 | 99.7 | 16 | 9 | 100.5 | 103.0 | 100.1
COC(=O)c1ccc(C2C(Oc3ccccc3)C(=O)N2CCc2ccc(F)cc2)cc1 (stereo unspecified) | 112.3 | 17 | 61* | 99.6 | 99.5 | 99.9
Cc1ccc(NC(CC(=O)c2ccccc2)C(=O)O)cc1Cl (stereo unspecified) | u | x | 4 | 98.1 | 96.2 | 98.3
COc1ccc(C(CC(=O)O)NS(=O)(=O)c2ccc(C)cc2)cc1 (stereo unspecified) | 101.3 | 17 | 32 | 99.5 | 97.4 | 98.7
CCOC(=O)CCC(=O)NCc1ccc2c(c1)cc(C)n2C | 125.2 | 15 | 53* | 104.3 | 178.4 | 126.8
CC(=O)Oc1ccc2oc3c(c2c1)C(=O)CCC3 | 98.8 | 260* | 8 | 99.9 | 96.2 | 98.2
Cc1oc(C)c2c(=O)ccc3c(c12)OC(N)=C(C#N)C3c1ccccc1 (stereo unspecified) | 104.8 | 585* | 6 | 104.3 | 104.2 | 101.5
Cc1ccc(OCC(=O)N2CCCc3ccccc32)cc1 | 110.1 | 140* | 7 | 105.5 | 110.9 | 108.3
CCC(CC)NC(=O)c1ccc2nc[nH]c2c1 | 96.2 | 262* | 9 | 101.6 | 102.3 | 102.7
CCCc1nccn1S(=O)(=O)c1cc(OC)ccc1OC | 98.7 | 249* | 8 | 101.0 | 102.1 | 100.8
Oc1ccc(C=Nc2cccc3ncccc23)c(O)c1 | 97.5 | 23 | 15 | 101.6 | 101.2 | 98.6
